Results as given in PubChem BioAssay (NCATS).
Results filed as inconclusive are left out. Entries that show only a call come without a potency. A number with no mark means an inactive call. The source made the active and inactive calls. Calls follow the shape of the dose curve; as a rule, active = well fitted curve in the direction sought with a large enough effect; inconclusive = small, poorly fitted or top-dose-only effect, or another doubt; inactive = no such curve, though single readings can be large; an effect the other way counts as inactive or inconclusive.

Assays:
Furin (Homo sapiens) = Furin (Homo sapiens) (UniProt P09958); experiment: Furin counterscreen qHTS for Zika virus inhibitors (AID 1347149); also: nearly all actives have a fitted effect of over 70% in size; also: potency is read from the fitted curve at half-maximal effect;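 as to activity change, negative = inhibition: purified recombinant full-length human furin enzyme at 5 nM; fluorescence gain from furin cutting a BOC-RVRR-AMC peptide substrate over 15 min; top concentration of the series differs between compounds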
Method in brief: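 Counterscreen measures cleavage of 2 microM BOC-RVRR-AMC, below its ~15 microM Km, by 5 nM full-length human furin at pH 7.0 after a 15-min compound preincubation. Inhibition derives from the 15-min fluorescence increase at 37C.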

[1] = Confirmatory screen GU Rhodamine qHTS for Zika virus inhibitors qHTS (AID 1347157); also: nearly all actives have a fitted effect of over 70% in size; also: potency is read from the fitted curve at half-maximal effect
Method in brief: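 Percent inhibition derives from the 15-min fluorescence change (ex 480, em 540 nm), normalized to no-enzyme and no-inhibitor wells. Reactions contained 25 nM NS2B-NS3 complex and 1.5 microM substrate in 10 mM Tris-HCl pH 8.0.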

[2] = system: Zika virus NS2B-NS3 protease (linked construct); experiment: Confirmatory screen NINDS AMC qHTS for Zika virus inhibitors (AID 1347152);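 also: AMC fluorescence gain from cleaved Bz-Nle-KRR-AMC substrate over 15 min; top concentration of the series differs between compounds; nearly all actives have a fitted effect of over 70% in size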
Method in brief: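 Enzyme (1 nM, linked construct) was preincubated with compound for 15 minutes at room temperature in 10 mM Tris-HCl pH 8.0 with 0.01% Tween 20. Bz-Nle-Lys-Arg-Arg-AMC was then added to 10 microM, and AMC fluorescence was recorded immediately and after 15 minutes.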

[3] = system: Zika virus NS2B-NS3 protease (unlinked complex); experiment: Confirmatory screen GU AMC qHTS for Zika virus inhibitors (AID 1347153); also: nearly all actives have a fitted effect of over 70% in size
Method in brief: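 Noncovalent NS2B hydrophilic domain/NS3 protease complex (25 nM) in 10 mM Tris-HCl pH 8.0, 0.01% Tween 20 was preincubated 15 min at room temperature with compounds. Then 10 µM AMC substrate (Km 18.3 µM) was added; fluorescence was read over 15 min and fitted to a 4-parameter Hill equation.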

[4] = Tertiary RLuc qRT-PCR qHTS assay for Zika virus inhibitors (AID 1347169); also: top concentration of the series differs between compounds; nearly all actives have a fitted effect of over 55% in size
Method in brief: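 Vero, 1,000 cells/well, o/n 37 C; cpd pinned in DMSO; ZIKV-RLuc Cambodian, MOI 1-2, 48-72 h 37 C; live-cell RLuc substrate, lum read at 1-1.5 h.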

[5] = system: Zika virus NS2B-NS3 protease; experiment: Primary screen GU AMC qHTS for Zika virus inhibitors (AID 1347154)
Method in brief: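 Unlinked Zika NS2B hydrophilic domain/NS3 protease domain noncovalent complex (25 nM final) in 10 mM Tris-HCl pH 8.0, 0.01% Tween 20, with AMC peptide substrate. Fluorescence (ex 340, em 450 nm) change over 15 min, room temperature; percent inhibition fitted to 4-parameter Hill equation.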

[6] = Vero cells viability qHTS for Zika virus inhibitors (AID 1347167)
Method in brief: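 To flag cytotoxic protease inhibitors, viability is measured by ATP-dependent luminescence (CellTiter Glo) after cells attached overnight receive compound for 24 to 48 hours in DMEM with 4% FBS.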

[7] = Primary qHTS for small molecule stabilizers of the endoplasmic reticulum resident proteome: Secreted ER Calcium Modulated Protein (SERCaMP) assay (AID 1508630)
Method in brief: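 The SH-SY5Y reporter protocol was run at 3 concentrations up to 38.3 uM (primary) or 11 concentrations (follow-up): 16 h compound, 100 nM thapsigargin for 4 h, then extracellular luciferase luminescence.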

[8] = molecular target: Tyrosyl-DNA phosphodiesterase 1 (Homo sapiens) (UniProt Q9NUW8); experiment: Confirmation Assay for Inhibitors of Tyrosyl-DNA Phosphodiesterase (TDP1) (AID 489007); conditions: recombinant human TDP1 enzymatic activity, dose-response; also: potency is read from the fitted curve at half-maximal effect; nearly all actives have a fitted effect of over 40% in size
Method in brief: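 Compounds are preincubated 15 min at room temperature with 1 nM recombinant human Tdp1. The reaction starts on adding 15 nM FITC-phosphotyrosine DNA substrate, runs 5 min, and is detected by AlphaScreen beads after 10 min.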

[9] = ZIKV-mCherry secondary qHTS for Zika virus inhibitors (AID 1347158); also: top concentration of the series differs between compounds
Method in brief: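 Compounds were tested in Vero monkey kidney cells infected with recombinant mCherry-expressing Zika virus at MOI 1 for 48-72 h at 37 °C. Fixed cells were nuclear-stained and imaged, and infection rate was taken as the fraction of mCherry-positive cells.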

[10] = Confirmatory screen NINDS Rhodamine qHTS for Zika virus inhibitors (AID 1347161); also: potency is read from the fitted curve at half-maximal effect; nearly all actives have a fitted effect of over 60% in size
Method in brief: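 Percent inhibition, normalized to uninhibited and enzyme-free controls, is fitted to a 4-parameter Hill equation. Fluorescence change comes from a 15-min cleavage of 1.5 microM bis-peptide Rhodamine110 substrate by 25 nM linked NS2B-NS3 at room temperature.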

[11] = system: Zika virus NS2B-NS3 protease (linked); experiment: 384 well plate NINDS AMC confirmatory qHTS for Zika virus inhibitors (AID 1347163); also: potency is read from the fitted curve at half-maximal effect; nearly all actives have a fitted effect of over 50% in size
Method in brief: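 Fluorescence at 355/460 nm was read after 25 minutes of cleavage of 30 microM Ac-VKTGKR-AMC at room temperature, in the dark. Before substrate addition, compounds (up to 1 mM final) sat ~15 minutes with 5, 30 or 60 nM linked protease. Signals were normalized to no-enzyme and no-inhibitor wells.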

[12] = molecular target: N-terminal Xaa-Pro-Lys N-methyltransferase 1 (Homo sapiens) (UniProt Q9BV86); experiment: Confirmatory qHTS for Inhibitors of N-terminal methyltransferase 1 (NTMT1): MTaseGlo Assay (AID 1645874);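 also: luminescence from SAH made as NTMT1 methylates SPKRIA peptide using SAM; series mostly up to about 100 µM; nearly all actives have a fitted effect of over 65% in size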
Method in brief: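 SPKRIA peptide at 1 uM was methylated by 125 nM NTMT1 using 100 uM SAM over 30 min at room temperature, following a 15 min compound preincubation. Product SAH was detected luminescently.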

[13] = molecular target: Rap guanine nucleotide exchange factor 4 (Homo sapiens) (UniProt Q8WZA2); experiment: Confirmatory qHTS for agonist of cAMP-regulated guanine nucleotide exchange factor 4 (EPAC2) (AID 1645884);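 also: nucleotide exchange releases bodipy-GDP from Rap1 and this lowers its fluorescence; nearly all actives have a fitted effect of over 65% in size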
[14] = molecular target: Rap guanine nucleotide exchange factor 4 (Homo sapiens) (UniProt Q8WZA2); experiment: Confirmatory qHTS for antagonist of cAMP-regulated guanine nucleotide exchange factor 4 (EPAC2) (AID 1645885); also: nearly all actives have a fitted effect of over 25% in size
[15] = molecular target: Rap guanine nucleotide exchange factor 3 (Homo sapiens) (UniProt O95398); experiment: Counterscreen qHTS for antagonist of cAMP-regulated guanine nucleotide exchange factor 3 (EPAC1) (AID 1645888);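 also: fluorescence loss as bound BODIPY-GDP is released from Rap1B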
Method in brief: (§1)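 Measured: fluorescence of BODIPY-GDP bound to Rap1B, which falls as exchange proceeds. Conditions include 50 uM competing GDP, 5 and 30 min reads, and a later cAMP challenge for antagonist detection.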

[16] = molecular target: Rap guanine nucleotide exchange factor 3 (Homo sapiens) (UniProt O95398); experiment: Counterscreen qHTS for agonist of cAMP-regulated guanine nucleotide exchange factor 3 (EPAC1) (AID 1645889); also: potency is read from the fitted curve at half-maximal effect; nearly all actives have a fitted effect of over 40% in size
Method in brief: as §1

[17] = system: Zika virus NS2B-NS3 protease (linked construct); experiment: 384 well plate NINDS Rhodamine confirmatory qHTS for Zika virus inhibitors (AID 1347164);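 also: fluorescence from protease cleavage of Ac-LKRR-rhodamine 110 substrate; potency is read from the fitted curve at half-maximal effect; nearly all actives have a fitted effect of over 65% in size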
Method in brief: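 Enzyme (final 5/30/60 nM) + cpd (DMSO), ~15 min; add Ac-LKRR-Rd 10 microM final; 25 min RT, dark; FI ex 485/em 538; normalized to no-enzyme, no-inhibitor ctrls; aprotinin intraplate ctrl.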

Sequence of Furin (Homo sapiens) (P09958 whole entry, looked up): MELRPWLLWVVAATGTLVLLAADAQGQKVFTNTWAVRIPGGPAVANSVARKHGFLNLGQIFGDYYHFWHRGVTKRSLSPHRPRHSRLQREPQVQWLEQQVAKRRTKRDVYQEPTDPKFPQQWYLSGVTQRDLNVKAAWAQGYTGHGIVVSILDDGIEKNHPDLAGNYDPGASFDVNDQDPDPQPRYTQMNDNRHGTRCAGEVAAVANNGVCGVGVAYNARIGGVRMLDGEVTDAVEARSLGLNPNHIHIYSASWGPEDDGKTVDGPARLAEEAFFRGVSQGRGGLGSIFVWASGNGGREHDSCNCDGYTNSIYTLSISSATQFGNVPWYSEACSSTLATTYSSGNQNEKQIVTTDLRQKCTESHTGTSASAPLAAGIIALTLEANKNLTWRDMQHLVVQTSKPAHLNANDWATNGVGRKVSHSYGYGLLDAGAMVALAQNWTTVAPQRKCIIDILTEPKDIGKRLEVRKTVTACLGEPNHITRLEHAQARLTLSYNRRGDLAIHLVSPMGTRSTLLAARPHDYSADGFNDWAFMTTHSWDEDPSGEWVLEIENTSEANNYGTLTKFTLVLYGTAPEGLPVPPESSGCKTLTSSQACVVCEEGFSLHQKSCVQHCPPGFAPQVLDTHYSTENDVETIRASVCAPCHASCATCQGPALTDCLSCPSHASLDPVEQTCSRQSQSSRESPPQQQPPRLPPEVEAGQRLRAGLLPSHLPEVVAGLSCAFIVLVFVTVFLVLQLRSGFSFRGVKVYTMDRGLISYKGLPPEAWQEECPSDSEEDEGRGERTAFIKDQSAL
Sequence of Rap guanine nucleotide exchange factor 4 (Homo sapiens) (Q8WZA2 whole entry, looked up): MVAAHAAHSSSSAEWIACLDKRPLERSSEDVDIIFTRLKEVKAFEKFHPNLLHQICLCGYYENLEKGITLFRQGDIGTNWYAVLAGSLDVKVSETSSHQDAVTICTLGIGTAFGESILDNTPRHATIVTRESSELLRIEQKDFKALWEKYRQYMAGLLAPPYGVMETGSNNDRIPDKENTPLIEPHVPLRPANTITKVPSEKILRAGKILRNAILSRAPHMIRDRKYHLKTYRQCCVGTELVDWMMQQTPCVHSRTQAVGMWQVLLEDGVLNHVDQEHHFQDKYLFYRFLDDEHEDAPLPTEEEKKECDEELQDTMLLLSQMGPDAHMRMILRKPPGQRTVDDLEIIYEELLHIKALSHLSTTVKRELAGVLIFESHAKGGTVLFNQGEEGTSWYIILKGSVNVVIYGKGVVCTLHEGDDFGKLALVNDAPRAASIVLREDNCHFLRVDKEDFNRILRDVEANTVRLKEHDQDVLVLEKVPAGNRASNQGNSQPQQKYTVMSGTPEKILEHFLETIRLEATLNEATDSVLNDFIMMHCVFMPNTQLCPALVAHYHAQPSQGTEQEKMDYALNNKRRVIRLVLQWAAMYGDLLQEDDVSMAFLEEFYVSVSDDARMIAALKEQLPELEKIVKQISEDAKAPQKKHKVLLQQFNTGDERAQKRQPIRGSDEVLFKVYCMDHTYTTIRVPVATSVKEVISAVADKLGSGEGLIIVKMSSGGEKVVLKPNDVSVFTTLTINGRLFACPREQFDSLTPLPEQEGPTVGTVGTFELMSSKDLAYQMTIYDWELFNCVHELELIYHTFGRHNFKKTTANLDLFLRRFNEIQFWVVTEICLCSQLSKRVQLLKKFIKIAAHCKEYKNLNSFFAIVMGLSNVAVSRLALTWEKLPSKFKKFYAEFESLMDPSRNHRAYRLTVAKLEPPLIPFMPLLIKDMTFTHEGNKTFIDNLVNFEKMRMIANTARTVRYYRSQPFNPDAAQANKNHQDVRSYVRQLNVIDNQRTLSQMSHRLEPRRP
Sequence of N-terminal Xaa-Pro-Lys N-methyltransferase 1 (Homo sapiens) (Q9BV86 whole entry, looked up): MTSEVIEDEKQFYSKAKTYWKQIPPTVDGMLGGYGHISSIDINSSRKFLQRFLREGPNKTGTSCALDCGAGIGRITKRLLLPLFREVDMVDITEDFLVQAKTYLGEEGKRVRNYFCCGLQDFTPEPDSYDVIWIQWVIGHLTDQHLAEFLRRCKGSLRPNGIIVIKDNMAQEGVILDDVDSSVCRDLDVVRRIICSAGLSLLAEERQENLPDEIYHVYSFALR
Sequence of Tyrosyl-DNA phosphodiesterase 1 (Homo sapiens) (Q9NUW8 whole entry, looked up): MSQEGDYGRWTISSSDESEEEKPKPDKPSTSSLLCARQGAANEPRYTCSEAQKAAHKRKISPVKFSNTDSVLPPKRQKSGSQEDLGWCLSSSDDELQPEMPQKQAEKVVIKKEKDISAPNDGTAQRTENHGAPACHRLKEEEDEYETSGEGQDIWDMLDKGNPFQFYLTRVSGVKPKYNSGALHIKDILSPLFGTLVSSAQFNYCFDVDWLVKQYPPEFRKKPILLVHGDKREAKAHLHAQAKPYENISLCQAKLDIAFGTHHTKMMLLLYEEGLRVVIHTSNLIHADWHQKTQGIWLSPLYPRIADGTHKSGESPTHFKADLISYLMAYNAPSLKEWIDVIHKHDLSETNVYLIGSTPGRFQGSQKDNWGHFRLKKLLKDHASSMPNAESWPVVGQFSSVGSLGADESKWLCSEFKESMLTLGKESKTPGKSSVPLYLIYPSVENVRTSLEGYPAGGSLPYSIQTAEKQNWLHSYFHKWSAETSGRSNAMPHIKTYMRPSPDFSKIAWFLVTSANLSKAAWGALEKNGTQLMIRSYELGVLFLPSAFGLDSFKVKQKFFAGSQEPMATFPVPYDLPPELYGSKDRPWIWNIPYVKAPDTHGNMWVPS
Sequence of Rap guanine nucleotide exchange factor 3 (Homo sapiens) (O95398 whole entry, looked up): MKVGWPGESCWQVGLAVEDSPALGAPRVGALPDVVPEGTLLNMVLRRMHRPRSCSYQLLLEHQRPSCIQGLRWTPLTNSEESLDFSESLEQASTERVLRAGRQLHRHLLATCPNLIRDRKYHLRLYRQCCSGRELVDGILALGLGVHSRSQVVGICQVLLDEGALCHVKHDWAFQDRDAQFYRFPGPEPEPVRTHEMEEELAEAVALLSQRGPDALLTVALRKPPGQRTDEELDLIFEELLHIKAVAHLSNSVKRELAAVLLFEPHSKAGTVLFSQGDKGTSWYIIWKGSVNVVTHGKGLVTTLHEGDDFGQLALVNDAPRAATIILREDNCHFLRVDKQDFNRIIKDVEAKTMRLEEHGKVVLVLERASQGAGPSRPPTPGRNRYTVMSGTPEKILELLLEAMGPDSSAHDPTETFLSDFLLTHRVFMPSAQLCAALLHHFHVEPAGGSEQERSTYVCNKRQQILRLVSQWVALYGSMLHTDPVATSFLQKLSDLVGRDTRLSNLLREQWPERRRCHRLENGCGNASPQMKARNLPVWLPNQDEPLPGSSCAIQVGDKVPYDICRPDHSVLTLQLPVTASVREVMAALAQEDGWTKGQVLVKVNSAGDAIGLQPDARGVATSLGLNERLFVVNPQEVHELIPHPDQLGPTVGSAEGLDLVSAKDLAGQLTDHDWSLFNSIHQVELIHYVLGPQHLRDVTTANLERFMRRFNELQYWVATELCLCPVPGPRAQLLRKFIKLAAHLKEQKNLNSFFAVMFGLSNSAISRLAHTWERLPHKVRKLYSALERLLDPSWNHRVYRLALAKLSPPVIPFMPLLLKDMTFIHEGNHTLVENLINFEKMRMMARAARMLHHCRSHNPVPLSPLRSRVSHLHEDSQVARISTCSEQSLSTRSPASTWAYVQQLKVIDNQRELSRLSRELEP

For `Cc1ccc(C(=O)Nc2ccc(C(=O)OCc3cc(=O)n4c5c(sc4n3)CCCC5)cc2)cc1`, the Potency (Furin (Homo sapiens)) was 41.8 µM (active) and the Potency [1] was “inactive”.
In the case of `COC(=O)[C@H](Cc1ccc(OC)cc1)NC(=O)[C@H]1CN(S(=O)(=O)c2ccccc2)CCN1S(=O)(=O)c1ccccc1`, the Potency (Furin (Homo sapiens)) is reported as “inactive”, the Potency [2] is reported as “inactive” and the Potency [3] is reported as “inactive”. For the same compound, the Potency [4] was “inactive”.
With `Cc1ccc2c(=O)c3ccccc3n(CCCN)c2c1C` the Potency (Furin (Homo sapiens)) was 24.1 µM (active), the Potency [3] was “inactive” and the Potency [5] was 21.2 µM (active). The Potency [6] was “inactive” and the Potency [7] was “inactive”.
For `N#C/C(=C\c1ccc(-c2ccc(Cl)c(C(=O)O)c2)o1)c1nc2ccccc2[nH]1`, the Potency [8] was 112 µM (active), the Potency (Furin (Homo sapiens)) was “inactive” and the Potency [1] was 25.1 µM (active). For the same compound, the Potency [9] was “inactive”, the Potency [10] was 22.4 µM (active) and the Potency [11] was 126 µM (active). For the same compound, the Potency [4] was “inactive”, the Potency [12] was “inactive” and the outcome [13] was “inactive”. The activity change, negative = inhibition [14] was -25.6% [at 12.7 µM], the outcome [15] was “inactive” and the Potency [16] was 79.4 µM (active).
For `C[C@@H](NC(=O)c1ccc(Cl)cc1)c1c(-c2ccc(F)cc2)noc1C(=O)O`, the Potency (Furin (Homo sapiens)) was “inactive”, the Potency [2] was “inactive” and the Potency [9] was “inactive”. The Potency [4] was “inactive”.
In the case of `N#Cc1ccccc1OCC1CN(Cc2cccc(C(F)(F)F)c2)C(=O)c2c(ccnc2-c2ccc(OCC(=O)O)cc2)O1` (stereo not drawn), the Potency (Furin (Homo sapiens)) is reported as “inactive”, the Potency [2] is reported as “inactive” and the Potency [9] is reported as “inactive”. For the same compound, the Potency [11] was 70.8 µM (active), the Potency [17] was 56.2 µM (active) and the Potency [4] was “inactive”.
